Common to all, as to assay: NCI-60 one-dose screen, 48 h (100 = growth as untreated, 0 = no growth, -100 = all killed)
Conditions in all cases: 10 µM unless noted

For experiment [1], the system named is DU-145 prostate.
Experiment [2] deals with K-562 leukemia.
Experiment [3] concerns MALME-3M melanoma.
In experiment [4] the test system is MDA-MB-231 breast.
For experiment [5], the system named is RXF 393 renal.
The test system of experiment [6] is SF-268 CNS.
Experiment [7] deals with SF-539 CNS.
The test system of experiment [8] is UACC-257 melanoma.
The subject of experiment [9] is M14 melanoma.
The test system of experiment [10] is HCT-15 colon.
In experiment [11] the test system is HT29 colon.
Experiment [12] concerns SNB-75 CNS.
Experiment [13] concerns SNB-19 CNS.
The subject of experiment [14] is U251 CNS.
In experiment [15] the test system is PC-3 prostate.
For experiment [16], the system named is SK-MEL-5 melanoma.
Experiment [17] has as its system UACC-62 melanoma.
Experiment [18] concerns LOX IMVI melanoma.
Experiment [19] deals with SK-MEL-28 melanoma.

Structures are written as SMILES. About 83,000 compounds went through this panel and 20% of them were active in at least one assay; those are over-represented in the sample as a whole.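 Assay: single dose, 48 h. Readout: percent growth (0 = no net growth; negative = cell death). Active: <10.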 Unmarked numbers belong to inactive results. Activity calls are given as the source filed them.

Take `C#CC[C@@H]1C[C@]2(C)[C@H]3CC=C4[C@H]5[C@@H](C)[C@H](C)CC[C@]5(C(=O)NCCCCCCCCN)CC[C@@]4(C)[C@]3(C)CC[C@H]2C(C)(C)[C@H]1OC(C)=O`: the growth in experiment [1] is 41.8%; in [2], -23.4% (active); in experiment [3], 66%; in experiment [4], 56%; in [5], 70.4%; in experiment [6], 92.9%. Moreover, the growth in experiment [7] is 83.8%; in experiment [8], 100%; in experiment [9], 29.3%; in experiment [10] it was -62.1% (active); in experiment [11], -65.4% (active); in experiment [12] it was 83.2%. The growth in experiment [13] was 64.8%; in experiment [14], -90.8% (active); in experiment [15], -21.7% (active); in experiment [16] it was 91.9%; in experiment [17], 105%; in [18] it was -52.9% (active). For the same compound, the growth in experiment [19] is 103%.

For the compound `CCCNC(=S)N/N=C(\C)c1ccccn1`, the growth in experiment [1] was 34.3%; in [2], 17%; in [3], 24.3%; in experiment [4] it was 41.1%; in [5], 10.4%; in experiment [6] it was 38.7%. Besides, the growth was 24.2% in experiment [7]; 12% in [8]; 6.11% (active) in experiment [9]; 28.5% in experiment [10]; 37.2% in experiment [11]; 74.2% in experiment [12]. The growth in experiment [13] was 38.4%; in experiment [14] it was 21.7%; in experiment [15] it was 26.7%; in experiment [16], 22.4%; in experiment [17] it was 11.1%; in experiment [18], 9.29% (active). The growth in experiment [19] was 52.4%.

For `C/C(=N\OC(=O)Nc1cccc(Cl)c1)c1ccccc1`, the growth in [1] was 102%; in [2] it was 90.1%; in experiment [3], 98.2%; in [4], 103%; in experiment [5], 87.5%; in experiment [6], 113%. The growth was 104% in [7]; 104% in experiment [8]; 108% in [9]; 94.2% in [10]; 94.4% in experiment [11]; 80.4% in experiment [12]. For the same compound, the growth in experiment [13] was 106%; in [14] it was 93.5%; in [15] it was 94%; in [16] it was 94.8%; in experiment [17] it was 93.7%; in experiment [18] it was 110%. Besides, in experiment [19], the growth is 95.2%.

With `CC1CCN(Cc2ccc(NC(=O)c3cc4ccc5cccnc5c4[nH]3)cc2)CC1`, the growth in experiment [1] was 2.24% (active); in experiment [2], 8.98% (active); in [3] it was 10.2%; in [4], 23.2%; in [5] it was -3.5% (active); in experiment [6] it was 37.4%. Also, the growth in experiment [7] is 8.44% (active); in experiment [8] it was -40.6% (active); in [9] it was -22.5% (active); in experiment [10] it was 22.2%; in [11], 6.27% (active); in [12], 14.5%. Further, the growth was 64.6% in [13]; 14.7% in experiment [14]; 41.6% in [15]; 2% (active) in [16]; -65.4% (active) in experiment [17]; 8.82% (active) in [18]. The growth in [19] was -31.9% (active).

As to `Nc1nc2ccc([C@@H]3Nc4ccc5[nH]ncc5c4[C@H]4[C@H]5CCC(C5)[C@H]43)cc2s1`, the growth was 9.96% (active) in [1]; 19.4% in experiment [2]; -55.7% (active) in [3]; 47.2% in experiment [4]; -4.16% (active) in [5]; 48.4% in experiment [6]. The growth in [7] was 0.597% (active); in experiment [8] it was 29.3%; in [9], 17.7%; in [10], 29.7%; in [11], 5.7% (active); in experiment [12], -24.8% (active). The growth was 30.8% in experiment [13]; 23.8% in experiment [14]; 6.63% (active) in [15]; 24.4% in [16]; -88.6% (active) in experiment [17]; 40.7% in experiment [18]. Further, the growth in experiment [19] is 23.8%.

For the compound `CC(C)N=C1CCCC1C(=S)SSC(=S)C1CCCC1=NC(C)C` (configuration not stated), the growth was 64.9% in experiment [1]; 34.9% in experiment [2]; 53.8% in [3]; 76.9% in experiment [4]; 78.3% in [5]; 68.6% in [6]. Besides, the growth is 83.4% in experiment [7]; 69.7% in experiment [8]; 64.4% in experiment [9]; 54.6% in [10]; 79.1% in [11]; 74.3% in [12]. Further, the growth is 83.5% in [13]; 50.3% in [14]; 47.4% in experiment [15]; 81.6% in experiment [16]; 75% in [17]; 50.9% in experiment [18]. The growth in experiment [19] is 81%.

With `COc1ccc2[nH]c(O)c(/C=c3/ccc4c(c3)N=C(c3ccc(C(F)(F)F)cc3)N=4)c2c1`, the growth in experiment [1] is 86.6%; in experiment [2], 29.7%; in [3], 99.9%; in experiment [4] it was 74.8%; in experiment [5], -4.65% (active); in experiment [6], 85.6%. Besides, the growth in experiment [7] was 78.2%; in [8], 94.9%; in experiment [9], 90.1%; in experiment [10], 53.9%; in experiment [11], 80%; in experiment [12], 60.7%. Moreover, the growth in [13] is 81.4%; in experiment [14], 51.6%; in experiment [15], 43.1%; in experiment [16], 79.1%; in experiment [17] it was 86%; in [18], 58.2%. Moreover, the growth in [19] was 83.9%.

For `CCCCNCC(O)c1cc(-c2ccc(C(F)(F)F)cc2)nc(-c2ccc(C(F)(F)F)cc2)c1` (configuration not stated), the growth in [1] was 6.08% (active); in [2], -59.5% (active); in experiment [3], -41.6% (active); in [4], -71.9% (active); in experiment [5], -94.4% (active); in [6], -86% (active). Besides, the growth in [7] was -74.9% (active); in [8], -70.3% (active); in experiment [9], -79.7% (active); in experiment [10], -64.7% (active); in experiment [11] it was -77% (active); in [12], -85% (active). Besides, the growth in experiment [13] is -77.1% (active); in [14], -92.1% (active); in [15] it was -81.1% (active); in experiment [16], -24.2% (active); in [17], -83.4% (active); in experiment [18], -67.2% (active). Further, the growth in experiment [19] was -85.3% (active).
